CYP2C9 act: human CYP2C9 activators, primary screen, biochemical, luminescence. recombinant CYP2C9, luciferin-H conversion; hits give high values; factor 1 = untreated enzyme, 0 = blocked. activation factor at 5 µM. AID 1024, 2008. Cytochrome P450 2C9 (Homo sapiens), P11712. 96,000 compounds, 1.4% hits;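 active means activation factor of 2 or more for CYP2C9 at a 5 µM dose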
CYP2C19 act: human CYP2C19 activators, primary screen, biochemical, luminescence; Cytochrome P450 2C19 (Homo sapiens), P33261; recombinant CYP2C19, luciferin-H EGE luminescence; hits give high values; 0 = fully inhibited enzyme, 1 = untreated enzyme; activation factor at 5 µM; 96,000 tested, under 10 active;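 active means activation factor of at least 2 at 5 µM in the primary screen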
Target sequence (P33261 whole entry, looked up): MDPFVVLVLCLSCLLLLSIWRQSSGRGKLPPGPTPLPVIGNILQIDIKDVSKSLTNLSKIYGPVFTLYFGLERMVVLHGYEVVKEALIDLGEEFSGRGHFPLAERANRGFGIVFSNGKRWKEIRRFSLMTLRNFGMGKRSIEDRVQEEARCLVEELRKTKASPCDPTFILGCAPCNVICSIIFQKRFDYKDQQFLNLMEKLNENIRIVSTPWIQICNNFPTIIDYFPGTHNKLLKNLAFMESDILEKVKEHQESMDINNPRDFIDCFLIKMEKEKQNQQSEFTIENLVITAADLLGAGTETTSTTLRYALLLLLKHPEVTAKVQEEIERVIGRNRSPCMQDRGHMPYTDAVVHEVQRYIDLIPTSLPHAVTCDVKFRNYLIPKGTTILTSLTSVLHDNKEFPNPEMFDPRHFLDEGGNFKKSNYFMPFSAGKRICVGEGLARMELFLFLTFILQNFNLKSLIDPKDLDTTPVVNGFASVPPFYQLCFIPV
CYP2C9 inh: blockers of cytochrome P450 2C9 activity – biochemical, luminescence, ADME assay, primary screen. P11712. CYP2C9 Supersomes, luciferin-H conversion. inhibition, % at 5 µM. 96,000 compounds, 20% hits;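 active means blocking of liver enzyme CYP2C9 beyond about 50% at 5 µM, limit read from the data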
PLAP activator: PLAP enzyme activators, biochemical, luminescence, HTS | Alkaline phosphatase, placental type (Homo sapiens), P05187 | purified PLAP enzyme, luminescent substrate read-out; hits give high values | activation fold at 20 µM | 96,000 compounds, 1.2% hits; in the data active means activation fold above about 2
CYP2C19 inhib: blockers of cytochrome P450 2C19 activity – biochemical, luminescence, ADME assay, primary screen; P33261; 96,000 compounds, 21% hits; inhibition, % at 5 µM; AID 778, 2007; CYP2C19 Supersomes, luciferin-H EGE luminescence, 30 min;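 active means CYP2C19 inhibition above a set limit at 5 µM in the primary screen, cut at about 50% in these data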
Large screens that a line does not name were inactive. Most compounds without a hit are left out; they make up all but 31% or so of the library.

O=C(CCc1nc(-c2ccccc2F)no1)Nc1ccc(Oc2ccccc2)cc1	none
COc1ccc(Cn2nnnc2C(c2ccccc2)N2CCN(C3CCCC3)CC2)cc1 (stereo unspecified)	PLAP activator 2, CYP2C19 inhib 78
C=CCc1ccccc1OCC(O)CNC (stereo unspecified)	none
C=CCNC(=O)c1cc(-c2ccc(Br)cc2)on1	none
CCOC(=O)c1cc2sccc2n1Cc1ccccc1	none
O=C(CCCC(=O)N(CC(=O)NC1CCCCC1)CC1CCCO1)Nc1ccccn1 (stereo unspecified)	none
c1coc(CNC2C3CC4CC(C3)CC2C4)c1 (stereo unspecified)	none
CCOC(=O)c1cc(-c2ccc(N)cc2)sc1N	CYP2C9 inh 59, CYP2C19 inhib 54
Cc1ccc(Nc2nc(C(=O)N3CCC(C(=O)NCCN4CCOCC4)CC3)cs2)cc1	none
Cc1ccc(N(CC(O)COCc2ccco2)S(=O)(=O)c2ccc(C)cc2)cc1 (stereo unspecified)	CYP2C9 inh 87.8, CYP2C19 inhib 94.4
O=C1CCCN1CC(O)CS(=O)(=O)c1ccc(Cl)cc1 (stereo unspecified)	none
Cc1ccc(NCc2ccccc2OCc2ccccc2F)cc1	CYP2C19 inhib 56.8
CCCCCC(=O)Nc1cc2[nH]c(=O)cc(COC)c2cc1C	none
CCN(CCCNC(=O)CC(C(=O)N1CCc2ccccc21)n1ccnc1)c1cccc(C)c1 (stereo unspecified)	CYP2C19 inhib 94
Cn1cc(CN2CCN(c3ccccc3)CC2)c2ccccc21	none
COc1cccc(C(=O)N2CCN(Cc3ccccn3)CC2)c1OC	none
Cc1nn(C(=O)c2cc3sccc3[nH]2)c(C)c1C	none
Cc1cc(-c2c(C)n([O-])c(C)c(C)[n+]2=O)ccc1F	none
CSc1nnc(Cn2c(=O)sc3ccccc32)n1-c1ccccc1	CYP2C19 inhib 53
Cc1cc2ccccc2n1CCNC(=O)Cc1cccc2ccccc12	none
N#Cc1c(NCCCO)nc(-c2ccco2)c2c1CCCC2	CYP2C9 inh 91.7, CYP2C19 inhib 60.9
N=c1oc2ccccc2cc1-c1nc2ccccc2c(=O)[nH]1	none
O=C(c1c(F)cccc1F)N1CCC(O)(c2cccnc2)CC1	none
O=S(=O)(NCc1cccs1)c1cccc2cccnc12	CYP2C9 act 2.8
O=C(CN1CCN(Cc2ccccc2Cl)C1=O)NC1CCCCCCC1	CYP2C19 inhib 72
O=C(Nc1cccc(Cl)c1N1CCCC1)c1ccc(Br)o1	none
O=C(NCc1cccs1)c1ccc(CS(=O)(=O)c2ccc(Cl)cc2)o1	CYP2C9 inh 72.0, CYP2C19 inhib 52.0
Cc1ccc2c(CC(=O)NCC3COc4ccccc4O3)coc2c1 (stereo unspecified)	CYP2C9 inh 95, CYP2C19 inhib 100
COCP(=O)(c1ccccc1)c1ccccc1	none
Cc1cccc(C(=O)Nc2onc(C)c2C#N)c1	none
Cc1cc(N2CCN(c3ccccc3)CC2)n2cc(-c3ccccc3)nc2n1	none
O=C(COC(=O)c1n[nH]c2ccccc12)NC(=O)NC1CCCC1	none
CN(C)c1nc(SCc2ccccc2Cl)nc2c1CCCC2	CYP2C19 inhib 79.8
CN(C)NC(=S)Nc1ccc(Cl)cc1	CYP2C19 inhib 91
c1cncc(-c2noc(-c3ccco3)n2)c1	none
O=C(Nc1ccccc1C(=O)N1CCN(Cc2ccccc2)CC1)c1ccccn1	CYP2C9 inh 67, CYP2C19 inhib 85
COCCn1nnnc1C(c1ccc(OC)c(OC)c1)N1CCN(c2nc3ccccc3s2)CC1 (stereo unspecified)	CYP2C9 inh 69
COc1cccc(-n2c(SCC(=O)Nc3cc(C)on3)nc3ccccc3c2=O)c1	none
COC(=O)Sc1nc(N2CCOCC2)c2c(c1C#N)CC(C)(C)OC2	CYP2C9 inh 83, CYP2C19 inhib 62
COc1ccc(C(c2nnnn2C2CCCCC2)N2CCN(c3ccccc3)CC2)cc1 (stereo unspecified)	CYP2C9 inh 75, CYP2C19 inhib 72
O=C(Nc1ccccc1N1CCN(C(=O)c2ccc(Cl)cc2)CC1)c1cc2ccccc2o1	CYP2C9 inh 91.8, CYP2C19 inhib 75.1
CC(c1ccccc1)C1C(C#N)=C(N)OC2=C1C(=O)CCC2 (stereo unspecified)	CYP2C19 inhib 62
O=C(Nc1ccc2c(c1)OCO2)C1CCN(S(=O)(=O)c2cccc3cccnc23)CC1	CYP2C9 act 2.8
Cc1ccc(S(=O)(=O)N2CCN(c3nc4ccccc4nc3-n3nc(C)cc3C)CC2)cc1	none
Cc1ccc2oc3c(c(=O)c2c1)C(c1cccs1)N(CCCN(C)C)C3=O (stereo unspecified)	none
N#CCSc1nnc2sc3ccccc3n12	none
O=C(CSc1nc2c(c(=O)n1-c1ccc(Cl)cc1)SCC2)NCc1ccco1	none
COCCOc1nc2c(c(=O)n(C)c(=O)n2C)n1Cc1cccc(OC)c1	none
COc1ccc(OC2C(=O)N(Cc3ccc4c(c3)OCO4)C2c2sccc2C)cc1 (stereo unspecified)	CYP2C9 inh 69, CYP2C19 inhib 74
C/C(Cl)=C\Cn1c(N2CCCCCC2)nc2c1c(=O)n(C)c(=O)n2C	CYP2C9 inh 85
O=C(c1ccccc1)N1CCN(Cc2ccccc2Br)CC1	CYP2C9 inh 76, CYP2C19 inhib 98
CC(C)(C)SCCNC(=O)CN(c1ccc(F)cc1)S(C)(=O)=O	none
Cn1nc(-c2ccc(OCC(=O)NCC3CCCO3)cc2)c2ccccc2c1=O (stereo unspecified)	CYP2C9 inh 54.5
O=C(Nc1ccccc1)c1ccc(NCc2ccco2)c(S(=O)(=O)N2CCOCC2)c1	CYP2C9 inh 90.4, CYP2C19 inhib 86.6
O=C(c1ccc2nc3ccccc3c(=O)n2c1)N1CCN(Cc2ccc3c(c2)OCO3)CC1	CYP2C9 inh 52.9
COc1ccc(C(=O)Nc2cccc(C(=O)N3CCN(C)CC3)c2)cc1	none
COc1ccccc1NC(=O)c1nn(-c2ccc(F)c(F)c2)ccc1=O	none
Cc1cc(C)nc(SCC(=O)Nn2cnnc2)n1	none
CC(C)Cn1c(SCc2nnc(-c3cccs3)o2)nc(O)cc1=O	CYP2C9 inh 74.8
CC(C)(C)c1cc(C(=O)N2CCc3ccccc32)ccn1	CYP2C9 inh 53, CYP2C19 inhib 72
CC(/C=N/n1cnnc1)=C\c1ccccc1	CYP2C19 inhib 94
Cc1cc(C(=O)OCC(=O)Nc2ccccc2F)c(C)o1	none
Cc1[nH]n(-c2ccccc2)c(=O)c1C(C[N+](=O)[O-])c1ccc(Br)cc1 (stereo unspecified)	CYP2C9 inh 94.9, CYP2C19 inhib 53.2
O=C(N=c1nc2ccccn2s1)c1ccccc1	CYP2C19 inhib 76.3
COc1ccc(S(=O)(=O)n2ccnc2)c2cccnc12	CYP2C9 inh 53.3, CYP2C19 inhib 55.5

High-throughput results: PubChem BioAssay, Sanford-Burnham Center for Chemical Genomics
